Screening results as filed in PubChem.
RAD52 anneal inh: blocks human RAD52 DNA annealing; P43351; recombinant RAD52 DNA annealing, FRET fluorescence; inhibition, % at 18.7 µM; 360,000 compounds, 0.46% hits;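 active = every replicate showing at least 50% inhibition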
Target sequence (P43351 whole entry, looked up): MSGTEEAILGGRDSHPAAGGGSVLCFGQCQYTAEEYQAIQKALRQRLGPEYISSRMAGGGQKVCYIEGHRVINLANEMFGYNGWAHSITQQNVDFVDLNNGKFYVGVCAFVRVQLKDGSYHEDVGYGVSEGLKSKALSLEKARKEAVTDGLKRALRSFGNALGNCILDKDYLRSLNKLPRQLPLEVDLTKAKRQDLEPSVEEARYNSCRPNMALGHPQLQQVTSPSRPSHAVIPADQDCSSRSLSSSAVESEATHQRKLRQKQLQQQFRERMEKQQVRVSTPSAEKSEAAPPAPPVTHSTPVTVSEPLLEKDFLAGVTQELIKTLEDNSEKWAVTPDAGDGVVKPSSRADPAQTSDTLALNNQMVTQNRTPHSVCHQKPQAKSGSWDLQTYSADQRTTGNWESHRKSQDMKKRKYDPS
Casp6 inh: blocks human caspase-6 cleavage activity; AID 686996; 350,000 compounds, 0.53% hits; purified caspase-6, Z-VEID-R110 cleavage fluorescence; inhibition, % at 12.5 µM;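 active = mean inhibition across replicates at least about 35%, with every replicate also reaching that limit, limit read from the data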
Target sequence (P55212 24-179 limits assumed): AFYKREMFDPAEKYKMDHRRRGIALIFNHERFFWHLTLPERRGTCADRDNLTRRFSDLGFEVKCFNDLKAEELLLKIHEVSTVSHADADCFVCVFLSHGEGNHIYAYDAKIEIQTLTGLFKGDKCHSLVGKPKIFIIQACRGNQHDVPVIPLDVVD
Target sequence (P55212 194-293 limits assumed): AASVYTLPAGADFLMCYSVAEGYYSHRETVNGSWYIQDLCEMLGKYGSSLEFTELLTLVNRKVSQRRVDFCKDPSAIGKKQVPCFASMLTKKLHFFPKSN
NSD2 inh: inhibitors of human histone methyltransferase NSD2; O96028; NSD2 peptide methylation, AlphaScreen, 120 min; inhibition, % at 12.5 µM; 310,000 compounds, 0.54% hits; AID 743445; in the data active = inhibition above about 50%
rRNA inh HTS: selective bacterial rRNA inhibition in E. coli; E. coli WT GFP vs humanized-ribosome RFP mutants, fluorescence, 24 h; stronger effect = lower value; DMSO median 0, no signal -100; GFP signal change (wild-type ribosome), % (test concentration not listed); 350,000 compounds, 1.6% hits;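 active = significant combined selectivity score with lowered wild-type GFP, culture density cut under 30%, mutant RFP and density less affected; inactive = any of these conditions unmet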
AF4-AF9 inh: blocks AF4 peptide binding to human AF9; AID 651704; inhibition, % at 10 µM; AlphaScreen, biotin-AF4 peptide binding to FLAG-AF9; P42568; 350,000 compounds, 0.47% hits;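 active = every replicate reaching a set inhibition limit, whatever the replicate mean, cut at about 25% in these data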
Large screens that a line does not name were inactive; ! = repeats disagree. Most compounds without a hit are left out; they make up all but 2.5% or so of the library.

O=C(Nc1ccccc1F)N1C[C@@H]2[C@H](c3ccccc31)[C@@H](CO)N2C(=O)C1CC1	none (no result: NSD2 inh)
CC(=O)Oc1cc2oc(=O)cc(C)c2cc1Cl	rRNA inh HTS -26
CC1CCCC(C)N1C(=O)C1CCCCC1 (centres undefined)	Casp6 inh 59 (no result: NSD2 inh, rRNA inh HTS)
Cn1c(SCC(=O)c2ccc(O)c(O)c2)nnc1-c1cccs1	Casp6 inh 40
COCCCN1C(=O)[C@@]2(Cc3ccccc31)c1ccccc1C(=O)N(C1CCCCC1)[C@H]2c1ccc(CO)cc1	none (no result: NSD2 inh, rRNA inh HTS)
CN(c1cc2c(c3c1ccn3C)C1CCC2O1)C1CCCCC1 (centres undefined)	AF4-AF9 inh 32 (no result: NSD2 inh)
CCOc1ccc(NC(=S)NCc2cccnc2)cc1	rRNA inh HTS -20 (no result: AF4-AF9 inh)
C[C@H](CO)N1C[C@H](C)[C@@H](CN(C)Cc2ccc(Oc3ccccc3)cc2)Oc2ccc(N(C)C)cc2CC1=O	AF4-AF9 inh 72 (no result: NSD2 inh)
CC(C)C#Cc1cnc2c(c1)C(=O)N([C@@H](C)CO)C[C@@H](C)[C@H](CN(C)S(=O)(=O)c1cn(C)cn1)O2	none (no result: NSD2 inh)
O=C(Cc1nnc(NC(=O)c2ccccc2)s1)N/N=C\c1ccc(O)c(O)c1	NSD2 inh 68
CSc1nc2c(cnn2-c2ccccc2)c(=O)n1N	none
CC(=O)N(C)C[C@H]1Oc2ncc(C#Cc3cccc(F)c3)cc2C(=O)N([C@@H](C)CO)C[C@H]1C	none (no result: NSD2 inh)
CCOC(=O)C1(CCOc2ccccc2)CCN(Cc2cccc3nonc23)CC1	AF4-AF9 inh 26
Cc1cc(C(=O)CSc2nnnn2-c2ccc(O)cc2)c(C)n1C	rRNA inh HTS -26
Cc1c(C(=O)NCCSCc2ccco2)cccc1[N+](=O)[O-]	none (no result: RAD52 anneal inh, Casp6 inh, rRNA inh HTS, AF4-AF9 inh)
CNC[C@H]1OCc2ccccc2-c2c(n(C)c3ccccc23)C(=O)N([C@@H](C)CO)C[C@@H]1C	none (no result: RAD52 anneal inh, Casp6 inh, NSD2 inh, AF4-AF9 inh)
CCCn1c(CCl)nc2cc(S(=O)(=O)N3CCOCC3)ccc21	none
CNc1nc(Oc2ccc3sc(C)nc3c2)c2sccc2n1	none
O=C(N/N=C/c1ccncc1)c1ccc(-n2cccc2)cc1	none
COc1cc2[nH]c3c(Cl)ncnc3c2cc1OC	none (no result: RAD52 anneal inh, Casp6 inh, rRNA inh HTS, AF4-AF9 inh)
CCCC(=O)Nc1ccc2c(c1)OC[C@H](C)N(CC1CCOCC1)C[C@@H](C)[C@H](OC)CN(C)C2=O	none (no result: NSD2 inh)
COC(=O)c1ccc2nc(-c3ccccc3)c(Cc3ccc(C)cc3)n2c1	rRNA inh HTS -27 (no result: NSD2 inh)
CN1CCN(CC#CCn2c3ccccc3c3ccccc32)CC1	rRNA inh HTS -33.6
CCCC#Cc1cnc2c(c1)C(=O)N([C@H](C)CO)C[C@@H](C)[C@@H](CN(C)S(C)(=O)=O)O2	none (no result: NSD2 inh)
CC1CCN(CCCNC(=O)COc2cc(=O)n(C)c3ccccc23)CC1	Casp6 inh 78 (no result: AF4-AF9 inh)
Oc1ccc(N=Cc2ccc(OCc3ccccc3)cc2)cc1	NSD2 inh 79
COc1cc(/C=C/c2cc(C(=O)O)c3ccccc3n2)ccc1OC(F)F	rRNA inh HTS -25.9
Cc1ccc(S(=O)(=O)Nc2ccc3c(c2)C(=O)N([C@H](C)CO)C[C@@H](C)[C@H](CN(C)S(=O)(=O)c2ccc(Cl)cc2)O3)cc1	none (no result: NSD2 inh)
CO[C@H]1CN(C)C(=O)c2ccc(NS(C)(=O)=O)cc2OC[C@H](C)NC[C@@H]1C	none (no result: RAD52 anneal inh, Casp6 inh, NSD2 inh, AF4-AF9 inh)
CCCCOc1ccc(/C=C(\C(=O)O)c2ccc(S(=O)(=O)N3CCCC3)s2)cc1	none
OCCNC(=S)Nc1cc(Cl)cc(Cl)c1	rRNA inh HTS -22
Cc1ccccc1NC(=S)N(Cc1ccccn1)Cc1ccccc1Cl	rRNA inh HTS -23
CC(C)NC(=O)N(C)C[C@H]1Oc2ncc(C#CCc3ccccc3)cc2C(=O)N([C@@H](C)CO)C[C@H]1C	none (no result: NSD2 inh)
C[C@H](CO)N1C[C@H](C)[C@@H](CN(C)C(=O)Nc2cccc3ccccc23)Oc2ccc(NC(=O)Cc3ccccc3)cc2C1=O	none (no result: RAD52 anneal inh, Casp6 inh, NSD2 inh, AF4-AF9 inh)
O=C(COC(=O)c1n[nH]c2ccccc12)c1cccc(Br)c1	rRNA inh HTS -38
COc1ccc(/C=C2/SC(=S)N(CC(=O)O)C2=O)cc1OCc1ccc(Cl)cc1	none
C[C@@H]1CN([C@H](C)CO)C(=O)c2cccc(NC(=O)C3CC3)c2O[C@H]1CN(C)Cc1ccc(-c2ccccc2)cc1	none (no result: NSD2 inh)
CC(C)Sc1nc2c(cnn2-c2ccccc2)c(=O)[nH]1	AF4-AF9 inh 36.5 (no result: NSD2 inh)
COc1ccc2c3c(n(C)c2c1)[C@@H](CO)N(C(=O)c1ccccn1)CC31CCN(C(C)=O)CC1	none (no result: NSD2 inh)
Nc1nc(NCc2ccccc2)nc(NCc2ccccc2)c1[N+](=O)[O-]	none (no result: RAD52 anneal inh, Casp6 inh, rRNA inh HTS, AF4-AF9 inh)
S=c1[nH]nc(-c2ccncc2)n1/N=C/C=C/c1ccco1	Casp6 inh 51.3
O=C(c1cccnc1)N1CC(=O)N2[C@H](CO)[C@@H](c3ccc(/C=C/c4ccccc4)cc3)[C@@H]2C1	none (no result: Casp6 inh, NSD2 inh)
COc1ccc(C2CC(C)(c3ccc(OC)cc3)Nc3ccccc3N2)cc1 (centres undefined)	none (no result: rRNA inh HTS)
COc1ccccc1NC(=S)N(Cc1ccccn1)Cc1ccccc1Cl	none
CCC(=O)N1C[C@@H](O)COC[C@H]2O[C@@H](CC(=O)NCc3cc(F)cc(F)c3)CC[C@@H]21	none (no result: NSD2 inh)
Cc1ccc(S(=O)(=O)CCC(=O)Nc2cccc(C)c2)cc1	none (no result: RAD52 anneal inh, Casp6 inh, rRNA inh HTS, AF4-AF9 inh)
O=[N+]([O-])c1ccc(C(O)C(CO)NC(=S)Nc2ccccc2)cc1 (centres undefined)	rRNA inh HTS -44.1
Cc1noc(C)c1COc1ccccc1C(=O)N(C)CC(=O)Nc1ccc(F)c(F)c1F	Casp6 inh 53.3
O=C(COc1ccc(F)cc1)c1c(O)cc(O)cc1O	none
C[C@H](CO)N1C[C@H](C)[C@@H](CN(C)C(=O)C2CCCCC2)Oc2cc(C#CC3CC3)ccc2S1(=O)=O	none (no result: RAD52 anneal inh, Casp6 inh, NSD2 inh, AF4-AF9 inh)
CCCNC(=O)N(C)C[C@H]1Oc2cc(C#CC3CC3)ccc2S(=O)(=O)N([C@H](C)CO)C[C@@H]1C	none (no result: NSD2 inh)
COc1c(Br)cc([N+](=O)[O-])c(OC)c1C(=O)NC(=O)Nc1c(Cl)cccc1Cl	rRNA inh HTS -38
CC(=O)Nc1ccc(-c2csc(Nc3cc(C)ccn3)n2)cc1	rRNA inh HTS -48
CS(=O)(=O)N1[C@@H]2c3ccc(-c4cccc(F)c4)c(=O)n3C[C@@H]2[C@@H](CO)[C@@H]1C(=O)NC1CCC1	none (no result: NSD2 inh)
C[C@H](CO)N1C[C@H](C)[C@H](CN(C)S(=O)(=O)c2cccc(F)c2)Oc2ncc(C#CC3CCCCC3)cc2C1=O	none (no result: NSD2 inh)
